# From PubChem BioAssay (NCATS)
# Records with an inconclusive call do not appear. Calls of active or inactive are those of the source. Calls follow the shape of the dose curve; as a rule, active = well fitted cell-killing curve with a large enough effect; inconclusive = small, poorly fitted or top-dose-only effect, or effect the other way; inactive = flat fitted curve, though single readings scatter. Where a SMILES comes first, the peptide text is derived from it. [ ]: non-standard residue; d: D form. ξ: configuration not given here. ξPhe(βξ-Me) = CC(c1ccccc1)C(N)C(=O)O; GABA = NCCCC(=O)O
# System: Hek293T
# Assay: Primary qHTS to identify gynecologic anti-cancer compounds using libraries of approved drugs and bioactive compounds (AID 1345084); also: nearly all actives have a fitted effect of over 55% in size
# Details: Gynecologic cancer cell panel viability, ATPlite luminescence, 48 h, control line for the selectivity index; series mostly up to 57.5 µM; activity change, negative = cytotoxicity: at the top concentration
# Outline: (§1)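 Cytotoxicity screen measuring ATP content by luciferase luminescence. Each compound is applied at five concentrations for 48 h at 37 C with 5% CO2.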
# % is scaled to controls: 0 for no effect and ±100 for the full control effect.
SMILES,Potency,"activity change, negative = cytotoxicity"
CCN[C@@H]1C[C@H](N)[C@@H](O[C@H]2OC(CN)=CC[C@H]2N)[C@H](O)[C@H]1O[C@H]1OC[C@](C)(O)[C@H](NC)[C@H]1O,inactive,
CC(CO[C@@H]1O[C@H](COC(=O)/C=C/c2ccc(O)c(O)c2)[C@@H](O)[C@H](O)[C@H]1O)C1(O)COC(=O)C1 (stereo partly specified),,-13.4% [at 25.3 µM] (inactive)
Oc1ccc([C@H]2COc3cc(O)ccc3C2)cc1,,4.92% (inactive)
CC1(C)CCC[C@@]2(C)[C@H]1[C@H](O)C=C1COC(=O)[C@@]12O,,0.898% (inactive)
O=C1[C@H](O[C@@H]2O[C@H](CO)[C@@H](O)[C@H](O)[C@H]2O)Oc2ccccc2N1O,,1.86% [at 38.5 µM] (inactive)
COC(=O)[C@H](OC(C)=O)[C@H]1C(C)(C)C(=O)[C@H]2CC3=C4CC(=O)O[C@@H](c5ccoc5)[C@]4(C)CCC3[C@@]1(C)C2=O (stereo partly specified),,9.37% [at 25.3 µM] (inactive)
CCCCN(CCCC)C(=O)CN1C[C@H](c2ccc3c(c2)OCO3)[C@@H](C(=O)O)[C@@H]1c1ccc(OC)cc1,,-4.27% (inactive)
C=C[C@](C)(CC/C=C(\C)C(=O)O)O[C@@H]1OC[C@H](O)[C@H](O)[C@H]1O,,-2.99% [at 38.5 µM] (inactive)
COC(=O)C1=CO[C@@H](O[C@@H]2O[C@H](CO)[C@@H](O)[C@H](O)[C@H]2O)[C@@H]2[C@@H](C(=O)OC)[C@@H](O)C(O)[C@H]12 (stereo partly specified),,-5.28% [at 25.3 µM] (inactive)
O=C(O)Cc1nn(Cc2nc3cc(C(F)(F)F)ccc3s2)c(=O)c2nccnc12,,-3.24% (inactive)

# System: JEG-3
# Assay: as above
# Details: Gynecologic cancer cell panel viability, ATPlite luminescence, 48 h; series mostly up to 57.5 µM; activity change, negative = cytotoxicity: at the top concentration
# Outline: as §1
row,SMILES,"activity change, negative = cytotoxicity"
1,CC(C)C(=O)O[C@@H]1[C@@H](O)[C@@H](O[C@H]2O[C@H](CO)[C@@H](O)[C@H](O)[C@H]2O)O[C@H](CO)[C@H]1O,0.359% [at 25.3 µM] (inactive)
2,C=C(C(=O)O)[C@@H]1CC=C2CCC[C@H](C)[C@@]2(C)C1,-1.48% (inactive)
3,CC1(C)CC[C@]2(C(=O)O)CC[C@]3(C)C(=CCC4[C@@]5(C)CCC(O[C@@H]6OC[C@H](O)[C@H](O)[C@H]6O[C@@H]6O[C@H](CO)[C@@H](O)[C@H](O)[C@H]6O)[C@@](C)(CO)C5CC[C@]43C)[C@@H]2C1 (stereo partly specified),9% [at 25.3 µM] (inactive)
4,CNc1nc(Nc2cnn([C@H]3CCN(C4COC4)C[C@@H]3F)c2Cl)ncc1C(F)(F)F,-0.421% (inactive)
5,CCCCNC(=O)[C@@H]1Cc2ccccc2N1C(=O)[C@@H](N)CC,0.224% (inactive)
6,Cc1coc2c1CC1OC1(C)CCC1OC1(C)C2 (stereo unspecified),-4.63% (inactive)
7,COC(=O)C1C(CC(C)=O)C=CC(O)C12Oc1cc(C)cc(O)c1C2=O (stereo unspecified),1.79% [at 38.5 µM] (inactive)
8,CCOC(=O)[C@H]1O[C@@H]1C(=O)N[C@@H](CC(C)C)C(=O)NCCC(C)C,-5.2% (inactive)
9,C=C1CCC2C(C)(C)C(O)CCC2(C)C1CCC(C)CCOC(=O)CCC(=O)O (stereo unspecified),0.678% [at 25.3 µM] (inactive)
10,CC1CCC2(C(=O)OC3OC(CO)C(O)C(O)C3O)CCC3(C(=O)O)C(=CCC4C5(C)CCC(OC6OC(C)C(O)C(O)C6O)C(C)(C)C5CCC43C)C2C1C (stereo unspecified),-2.38% [at 25.3 µM] (inactive)
11,COC1CC(=O)C23C(=O)NC(CC(C)C)C2C(C)C(C)=CC3/C=C(\C)CCC1O (stereo unspecified),0.856% [at 25.3 µM] (inactive)
12,C[C@@H]1O[C@@H](O[C@H]2[C@H](OC(=O)[C@]34CCC(C)(C)C[C@H]3C3=CCC5[C@@]6(C)C[C@H](O)[C@H](O[C@@H]7O[C@H](CO[C@@H]8OC[C@H](O)[C@H](O)[C@H]8O)[C@@H](O)[C@H](O)[C@H]7O)C(C)(C)C6CC[C@@]5(C)[C@]3(C)C[C@H]4O)OC[C@@H](O)[C@@H]2O)[C@H](O)[C@H](O[C@@H]2OC[C@](O)(CO)[C@H]2O)[C@H]1O[C@@H]1OC[C@H](O)[C@H](O[C@@H]2OC[C@@H](O)[C@H](O)[C@H]2O)[C@H]1O (stereo partly specified),-3.85% [at 6.55 µM] (inactive)
13,COc1cc(C)c(C(=O)O[C@H]2[C@@H](O)[C@H](n3ccc(=O)[nH]c3=O)O[C@@H]2CO)c(OC)c1,5.53% [at 25.3 µM] (inactive)
14,CC(C)CC1NC(=O)C(C(C)c2ccccc2)NC(=O)C(C(C)C)NC(=O)C(C)NC(=O)CCCNC(=O)C(Cc2c[nH]c3ccccc23)NC(=O)C(C)NC1=O (stereo not drawn) (cyclo([GABA]AV[ξPhe(βξ-Me)]LAW); configuration not given here),4.93% [at 25.3 µM] (inactive)
15,CC(C)Nc1cc(-c2c[nH]c(C(=O)N[C@H](CO)c3cccc(Cl)c3)c2)c(Cl)cn1,-3.13% (inactive)
16,COc1cc(N2CCC(O)CC2)ccc1Nc1cc(Nc2ccccc2S(=O)(=O)C(C)C)c2cc[nH]c2n1,5.03% [at 38.5 µM] (inactive)
17,O=C(O)C[C@@H](NC(=O)c1cc(-c2ccc(-c3ccncc3)cc2)cs1)c1ccccc1,-24.9% (inactive)
18,OC[C@H]1O[C@@H](n2cnc3c2NC=NC[C@H]3O)C[C@@H]1O,-0.13% (inactive)

row,SMILES,"activity change, negative = cytotoxicity"
1,CC1(C)C[C@H]2C3=CCC4[C@@]5(C)CC[C@H](O[C@H]6O[C@H](C(=O)O)[C@@H](O)[C@H](O)[C@H]6O[C@H]6O[C@H](CO)[C@@H](O)[C@H](O)[C@H]6O[C@@H]6O[C@H](CO)[C@@H](O)[C@H](O)[C@H]6O)[C@](C)(CO)C5CC[C@@]4(C)[C@]3(C)CC[C@@]2(C)[C@H](O[C@@H]2OC[C@H](O)[C@H](OC3O[C@H](CO)[C@@H](O)[C@H](O)[C@H]3O)[C@H]2O)[C@@H]1O (stereo partly specified),2.5% [at 6.55 µM] (inactive)
2,C[C@@H]1O[C@@H](O[C@H]2[C@H](OC(=O)[C@]34CCC(C)(C)C[C@H]3C3=CCC5[C@@]6(C)C[C@H](O)[C@H](O[C@@H]7O[C@H](CO)[C@@H](O[C@@H]8O[C@H](CO)[C@@H](O)[C@H](O)[C@H]8O)[C@H](O)[C@H]7O)[C@@](C)(CO)C6[C@H](O)C[C@@]5(C)[C@]3(C)C[C@H]4O)OC[C@H](O)[C@@H]2O)[C@H](O)[C@H](O)[C@H]1O[C@@H]1OC[C@@H](O)[C@H](O[C@@H]2OC[C@](O)(CO)[C@H]2O)[C@H]1O (stereo partly specified),7.67% [at 6.55 µM] (inactive)
3,Nc1ccn([C@@H]2C(F)=C(CO)[C@@H](O)[C@H]2O)c(=O)n1,0.0805% (inactive)
4,C[C@@H]1O[C@@H](OC[C@H]2O[C@@H](OCC3CCC4CC3C4(C)C)[C@H](O)[C@@H](O)[C@@H]2O)[C@H](O)[C@H](O)[C@H]1O (stereo partly specified),-1.64% [at 25.3 µM] (inactive)
5,CC(C)=CCC/C(C)=C/CC/C(C)=C/CC[C@]1(C)CCc2cc(O)cc(C)c2O1,-15.5% [at 25.3 µM] (inactive)
6,CC(=O)N1c2ccccc2C2(O)CC3C(=O)NC(CC(C)C)C(=O)N3C12 (stereo unspecified),-0.76% [at 38.5 µM] (inactive)
7,CCCCS(=O)(=O)Nc1ncnc(OCCOc2ncc(Br)cn2)c1-c1ccc(Br)cc1,16.5% (inactive)
8,C[C@@H]1O[C@@H](OC[C@H]2O[C@@H](OCCc3ccccc3)[C@H](O)[C@@H](O)[C@@H]2O)[C@H](O)[C@H](O)[C@H]1O,-13.1% [at 25.3 µM] (inactive)
9,CCN[C@@H]1C[C@H](N)[C@@H](O[C@H]2OC(CN)=CC[C@H]2N)[C@H](O)[C@H]1O[C@H]1OC[C@](C)(O)[C@H](NC)[C@H]1O,2.62% [at 25.3 µM] (inactive)
10,Oc1ccc([C@H]2COc3cc(O)ccc3C2)cc1,6.95% (inactive)
11,Cc1nnc(C(C)C)n1C1CC2CCC(C1)N2CCC(NC(=O)C1CCC(F)(F)CC1)c1ccccc1 (stereo unspecified),-6.79% (inactive)
12,CC1(C)CCC[C@@]2(C)[C@H]1[C@H](O)C=C1COC(=O)[C@@]12O,2.49% (inactive)
13,O=C1[C@H](O[C@@H]2O[C@H](CO)[C@@H](O)[C@H](O)[C@H]2O)Oc2ccccc2N1O,6.2% [at 38.5 µM] (inactive)
14,COC(=O)[C@H](OC(C)=O)[C@H]1C(C)(C)C(=O)[C@H]2CC3=C4CC(=O)O[C@@H](c5ccoc5)[C@]4(C)CCC3[C@@]1(C)C2=O (stereo partly specified),-2.96% [at 25.3 µM] (inactive)
15,CCCCN(CCCC)C(=O)CN1C[C@H](c2ccc3c(c2)OCO3)[C@@H](C(=O)O)[C@@H]1c1ccc(OC)cc1,-0.48% (inactive)
16,C=C[C@](C)(CC/C=C(\C)C(=O)O)O[C@@H]1OC[C@H](O)[C@H](O)[C@H]1O,15.4% [at 38.5 µM] (inactive)
17,COC(=O)C1=CO[C@@H](O[C@@H]2O[C@H](CO)[C@@H](O)[C@H](O)[C@H]2O)[C@@H]2[C@@H](C(=O)OC)[C@@H](O)C(O)[C@H]12 (stereo partly specified),9.79% [at 25.3 µM] (inactive)
18,O=C(O)Cc1nn(Cc2nc3cc(C(F)(F)F)ccc3s2)c(=O)c2nccnc12,0.0327% (inactive)
